Experimental data reported in PubChem BioAssay (NCATS).
Results filed as inconclusive are left out. A call without a number means that no potency is given here. Active and inactive are the calls of the source. Calls follow the shape of the dose curve; as a rule, active = well fitted inhibition curve with a large enough effect; inconclusive = small, poorly fitted or top-dose-only effect; inactive = flat fitted curve, though single readings scatter.

Each compound was assayed against Glutathione peroxidase 1 (Homo sapiens) (UniProt P07203) (assay: Primary qHTS Assay for Inhibitors of Recombinant Selenoprotein Glutathione Peroxidase 1 (GPX1) (AID 1845191; also: nearly all actives have a fitted effect of over 65% in size)). Details: recombinant GPX1, GR-coupled NADPH fluorescence, 15 min; series mostly up to 27.7 µM.
Sequence of Glutathione peroxidase 1 (Homo sapiens) (P07203 whole entry, looked up): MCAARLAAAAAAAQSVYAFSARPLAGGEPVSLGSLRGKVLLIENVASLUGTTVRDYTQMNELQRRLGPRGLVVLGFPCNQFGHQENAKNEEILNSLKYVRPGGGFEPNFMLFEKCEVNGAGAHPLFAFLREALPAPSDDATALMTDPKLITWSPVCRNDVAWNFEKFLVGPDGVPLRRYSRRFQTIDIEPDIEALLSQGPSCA
In short: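 GR-coupled assay: compounds preincubated 30 min at room temperature with GPX1, then reaction started with CHP; final 10 nM GPX1, 1 mM GSH, 0.5 mM CHP, 0.5 mM NADPH, 100 nM GR, 0.01% BSA, pH 7.5 Tris buffer. NADPH fluorescence (340/450 nm) read at 0 and 15 min.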

Row | Compound | Potency
1 | Cc1ccc([C@@H]2CC=C(C(=O)O)[C@H](c3ccc(C(C)(C)C)cc3)N2S(=O)(=O)c2ccc(C)cc2)cc1 | inactive
2 | C[C@@H]1O[C@@H](O[C@H]2[C@@H]3C=CO[C@@H](O[C@@H]4O[C@H](CO)[C@@H](O)[C@H](O)[C@H]4O)[C@@H]3[C@@]3(CO)O[C@@H]23)[C@H](OC(=O)/C=C/c2ccc(O)cc2)[C@H](O)[C@H]1O | inactive
3 | C=C(C(=O)O)C1CC(O)C2(C)CCCC(C)(O)C2C1 (stereo not drawn) | inactive
4 | CC1=C2C[C@H]3OC(=O)[C@H](O)[C@@]4(O)[C@@H](C)[C@@H](O)[C@H](O)C([C@@]2(C)[C@H](O)[C@@H](O)C1)[C@@]34C (stereo partly drawn) | inactive
5 | C[C@@H]1O[C@@H](O[C@H]2[C@@H]3C=CO[C@@H](O[C@@H]4O[C@H](CO)[C@@H](O)[C@H](O)[C@H]4O)[C@@H]3[C@@]3(CO)O[C@@H]23)[C@H](O)[C@H](O)[C@H]1OC(=O)/C=C/c1ccc(O)cc1 | inactive
6 | COc1ccc(CC(=O)NCc2ccccc2-c2ccccc2C(=O)NCCc2cccnc2)cc1 | inactive
7 | CC1(C)CC[C@]2(C(=O)O)CC[C@]3(C)C(=CCC4[C@@]5(C)C[C@@H](O)[C@H](O)[C@@](C)(CO)C5[C@H](O)C[C@]43C)[C@@H]2C1 (stereo partly drawn) | inactive
8 | CC1(C)CCC[C@@]2(C)[C@H]1[C@H](O)C=C(CO)[C@]2(O)CO | inactive
9 | Cc1occc(=O)c1O[C@@H]1O[C@H](CO)[C@@H](O)[C@H](O)[C@H]1O | inactive
10 | CC(C(=O)Nc1cc(C#N)ccc1CCCC(=O)O)c1ccc(F)c2ccccc12 (stereo not drawn) | inactive
11 | CC(=O)OC(C)(C)/C=C/C(=O)[C@](C)(O)C1[C@H](O)C[C@@]2(C)[C@@H]3CC=C4[C@@H](C[C@H](O[C@@H]5O[C@H](CO)[C@@H](O)[C@H](O)[C@H]5O)C(=O)C4(C)C)[C@]3(C)C(=O)C[C@]12C (stereo partly drawn) | inactive
12 | CC(C)=CCC[C@](C)(O[C@@H]1O[C@H](CO[C@@H]2O[C@@H](CO)[C@H](O)[C@H]2O[C@@H]2OC[C@@H](O)[C@H](O)[C@H]2O)[C@@H](O)[C@H](O)[C@H]1O)[C@H]1CC[C@]2(C)[C@@H]1[C@H](O)CC1[C@@]3(C)CC[C@H](O[C@@H]4O[C@H](CO)[C@@H](O)[C@H](O)[C@H]4O[C@@H]4O[C@H](CO)[C@@H](O)[C@H](O)[C@H]4O)C(C)(C)C3CC[C@]12C (stereo partly drawn) | inactive
13 | C=C1C[C@]23C[C@@]1(O)CC[C@H]2[C@@]12C=C[C@H](O)[C@@](C)(C(=O)O1)[C@H]2[C@@H]3C(=O)O | inactive
